Source: PubChem
GLD-1 TGE inh: GLD-1-TGE RNA interaction inhibition (C. elegans); purified GLD-1 + fluorescein TGE RNA, fluorescence polarization; inhibition, % at 5.96 µM; 320,000 tested, 0.44% active;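 active = percent inhibition above a per-plate cutoff, the plate mean of test compounds plus 3 SD, cut at about 30% in these data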
MEX-5 binding: C. elegans MEX-5 TCR-2 RNA binding activity; 300,000 tested, 0.38% active; AID 1832; activity score (negative = inhibition of binding), % at 10 µM; MEX-5/FITC-TCR2 RNA binding, fluorescence polarization; active compounds read low; Q9XUB2;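 active = inhibition past about -25% in most replicates, and total fluorescence under double the plate's negative control median, limit read from the data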
Target sequence (Q9XUB2 whole entry, looked up): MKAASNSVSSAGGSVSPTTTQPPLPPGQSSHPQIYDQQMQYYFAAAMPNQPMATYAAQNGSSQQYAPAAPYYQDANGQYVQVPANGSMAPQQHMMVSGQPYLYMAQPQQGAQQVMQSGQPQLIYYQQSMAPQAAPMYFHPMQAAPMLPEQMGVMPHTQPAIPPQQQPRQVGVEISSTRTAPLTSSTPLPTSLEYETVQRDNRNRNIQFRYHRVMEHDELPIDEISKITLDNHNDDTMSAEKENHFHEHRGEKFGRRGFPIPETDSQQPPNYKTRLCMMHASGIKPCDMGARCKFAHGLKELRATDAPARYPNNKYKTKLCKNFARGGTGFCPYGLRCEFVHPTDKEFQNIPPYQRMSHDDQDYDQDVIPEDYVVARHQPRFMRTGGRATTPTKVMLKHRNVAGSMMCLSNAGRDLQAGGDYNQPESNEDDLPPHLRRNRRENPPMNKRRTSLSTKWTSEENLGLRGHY
eLon inh: inhibitors of E. coli Lon protease; P0A9M0; purified E. coli Lon protease, fluorescence polarization; inhibition, % at 7.94 µM; 360,000 tested, 0.42% active; in the data active = inhibition above about 13%, passing the limit was not always enough
Bcl-xL primary: inhibitors of human Bcl-xL. Q07817. GST-Bcl-xL / FITC-Bim BH3 peptide fluorescence polarization. inhibition, % at 10.9 µM. 320,000 tested, 0.7% active;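 active = inhibition above the mean of all tested compounds plus 3 SD, cutoff set per campaign, cut at about 30% in these data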;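 also: inhibitors lower millipolarization by displacing the labeled peptide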
MCL1-BIM inh: disrupts human MCL1 binding to BIM-BH3 peptide; Q07820; 320,000 tested, 0.68% active; inhibition, % at 10.9 µM; GST-MCL1 / FITC-Bim-BH3 fluorescence polarization;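 active = inhibition above the mean inhibition of all tested compounds plus 3 SD, set per campaign, cut at about 40% in these data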;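 also: higher means more loss of mP so more displacement of Bim peptide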
GLD-1 TGE cf: confirmation of C. elegans GLD-1 TGE RNA binding inhibitors. shares compounds with GLD-1 TGE inh. GLD-1/FL-TGE RNA fluorescence polarization, biochemical. inhibition, % at 5.96 µM. 550 tested, 10% active;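 active = average inhibition across triplicates above the hit cutoff set in the primary screen, cut at about 32% in these data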
Large screens that a line does not name were inactive (follow-up assays come after a bar, where shown). In the library only some 1.4% were active in any assay of this set; here they are far more common.

CCOc1ccc(/C=C2\N=C(c3cccs3)OC2=O)cc1OC	MEX-5 binding inconclusive (no result: eLon inh)
Nc1ccc(S(=O)(=O)c2cc(O)c3ccccc3c2O)cc1	none (no result: GLD-1 TGE inh, MEX-5 binding, Bcl-xL primary, MCL1-BIM inh)
Cc1cc(C)c(C(O)c2ncc(-c3ccccc3F)[nH]2)c(C)c1 (stereo unspecified)	none (no result: GLD-1 TGE inh, MEX-5 binding, Bcl-xL primary, MCL1-BIM inh)
Fc1ccc(Nc2cccc3nccnc23)cc1	none
CC(C)c1ccc(/C=N/n2nnnc2Nc2ccccc2)cc1	GLD-1 TGE inh 48.9, Bcl-xL primary 42.8 | GLD-1 TGE cf inactive
CCN(CC)CCNc1cc(C)c(C#N)c2nc3ccccc3n12	GLD-1 TGE inh 31.8, Bcl-xL primary 33.5 | GLD-1 TGE cf inactive
COc1ccc2nc(N3CCC(O)CC3)c(C#N)cc2c1	GLD-1 TGE inh 37, Bcl-xL primary 42 | GLD-1 TGE cf 31
COC(=O)c1c(C)[nH]c(C=O)c1-c1ccccc1	none (no result: MEX-5 binding)
Cc1ccc(NC(=O)c2ccc(OCC3CCCO3)cc2)cc1Cl (stereo unspecified)	none (no result: GLD-1 TGE inh, MEX-5 binding, Bcl-xL primary, MCL1-BIM inh)
COc1ccc(Nc2ccc(N3C(=O)CC(C)C3=O)cc2[N+](=O)[O-])cn1 (stereo unspecified)	GLD-1 TGE inh 38.4, Bcl-xL primary 42.2, MCL1-BIM inh 42.0 | GLD-1 TGE cf inactive
N#C/C(C(=O)N1CCOCC1)=c1/s/c(=C\c2ccccn2)c(=O)n1-c1ccccc1	GLD-1 TGE inh 33, Bcl-xL primary 43, MCL1-BIM inh 43 | GLD-1 TGE cf inactive
CCOc1ccc(C(=O)n2cnnc2N)cc1	GLD-1 TGE inh 35.5 | GLD-1 TGE cf inactive
Cc1ccc(NC(=O)CN2C(=O)N/C(=C/c3ccc(C)o3)C2=O)cc1	GLD-1 TGE inh 38 | GLD-1 TGE cf inactive
Cc1ccccc1N=C1NC(=O)/C(=C/c2cccn2C)S1	none
CCOc1ccc(Cl)cc1-c1cc(C(=O)NCCc2ccncc2)[nH]n1	none (no result: GLD-1 TGE inh, MEX-5 binding, Bcl-xL primary, MCL1-BIM inh)
CC1CCCCN1Cc1c(O)ccc2c(=O)c(-c3ccccc3)coc12 (stereo unspecified)	GLD-1 TGE inh 41.9, Bcl-xL primary 36.2, MCL1-BIM inh 41.1 | GLD-1 TGE cf inactive
CCCn1nc(C(=O)Nc2cccc(S(=O)(=O)N3CCOCC3)c2)c2ccccc2c1=O	none (no result: GLD-1 TGE inh, MEX-5 binding, Bcl-xL primary, MCL1-BIM inh)
O=NN(CCF)C(=O)NC1CCS(=O)(=O)CC1	none (no result: GLD-1 TGE inh, MEX-5 binding, Bcl-xL primary, MCL1-BIM inh)
N=c1c(C(=O)NCCc2ccccc2)cc2c(=O)n3ccccc3nc2n1CCCN1CCOCC1	none
O=C1CS/C(=C\[N+](=O)[O-])N1c1ccccc1	GLD-1 TGE inh 35.3, MEX-5 binding -44.8 | GLD-1 TGE cf 56.0
NNC(=O)c1cc(C23CC4CC(CC(C4)C2)C3)nc2ccccc12	GLD-1 TGE inh 60 | GLD-1 TGE cf inactive
C[C@@H]1CCCCO[C@@H](CN(C)C(=O)CCC(F)(F)F)[C@@H](C)CN([C@H](C)CO)C(=O)c2cc(N(C)C)ccc2O1	none (no result: GLD-1 TGE inh, MEX-5 binding, Bcl-xL primary, MCL1-BIM inh)
CCN(Cc1ccccc1)C(=O)CCS(=O)(=O)c1ccc2c(c1)n(C)c(=O)c(=O)n2C	GLD-1 TGE inh 45.8 | GLD-1 TGE cf inactive
COc1ccc2[nH]cc(CCNC(=O)c3ccccc3Cl)c2c1	GLD-1 TGE inh 33, Bcl-xL primary 47, MCL1-BIM inh 52 | GLD-1 TGE cf inactive
CC(=O)Nc1cccc(NC(=O)NC2CC(=O)N(c3ccc4c(c3)OCCO4)C2)c1 (stereo unspecified)	none (no result: GLD-1 TGE inh, MEX-5 binding, Bcl-xL primary, MCL1-BIM inh)
CCCS(=O)(=O)NC(=O)C1(C)CCN(C(=O)c2cc(F)ccc2C)C1 (stereo unspecified)	none (no result: GLD-1 TGE inh, MEX-5 binding, Bcl-xL primary, MCL1-BIM inh)
Cc1sc2nc(C(C)(C)C)oc(=O)c2c1C	GLD-1 TGE inh 116.7 | GLD-1 TGE cf inactive
O=S1(=O)CC(N2CCSCC2)CN1Cc1cn(Cc2ccc(C(F)(F)F)cc2)nn1 (stereo unspecified)	none (no result: GLD-1 TGE inh, MEX-5 binding, Bcl-xL primary, MCL1-BIM inh)
CCc1c(C)sc(NC(=O)OC)c1C(=O)N1CCCCC1	GLD-1 TGE inh 32.5, Bcl-xL primary 36.9, MCL1-BIM inh 41.0 (no result: MEX-5 binding) | GLD-1 TGE cf inactive
C=CCN1C(=O)N/C(=C/c2ccc(C)o2)C1=O	GLD-1 TGE inh 42 | GLD-1 TGE cf inactive
COc1ccc(CCN2C(=S)N(C)C(=O)C2CC(=O)Nc2ccc(F)cc2)cc1 (stereo unspecified)	GLD-1 TGE inh 61.2 | GLD-1 TGE cf inactive
O=C(Nc1cccc2ccccc12)c1ccccc1Cl	GLD-1 TGE inh 50.7 | GLD-1 TGE cf inactive
